Results from PubChem BioAssay (NCATS).
Records with an inconclusive call do not appear. The source made the active and inactive calls. Calls follow the shape of the dose curve; as a rule, active = well fitted curve in the direction sought with a large enough effect; inconclusive = small, poorly fitted or top-dose-only effect, or another doubt; inactive = no such curve, though single readings can be large; an effect the other way counts as inactive or inconclusive.

Assays:
[1] = HPAF-II Cancer Cell Toxicity qHTS against the NCATS CANVASS Library (AID 1347346); also: nearly all actives have a fitted effect of over 55% in size; also: potency is read from the fitted curve at half-maximal effect
Summary of the method: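 Cytotoxicity in HPAF-II pancreatic cancer cells: 72 h treatment across 11 concentrations, ATP-based CellTiter-Glo luminescence endpoint.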

[2] = OV-SAHO Cancer Cell Toxicity qHTS against the NCATS CANVASS Library (AID 1347348); also: series mostly up to about 38 µM; nearly all actives have a fitted effect of over 55% in size
Summary of the method: (§1)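 ATP content after 72 h treatment, detected by CellTiter-Glo luminescence (15min room-temperature development), reflects cell viability. Wells contained 1000 cells and received compounds at 11 concentrations.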

[3] = Panc-1005 Cancer Cell Toxicity qHTS against the NCATS CANVASS Library (AID 1347349); also: series mostly up to about 38 µM; nearly all actives have a fitted effect of over 60% in size
Summary of the method: as §1

[4] = COV-362 Cancer Cell Toxicity qHTS against the NCATS CANVASS Library (AID 1347352); also: series mostly up to about 38 µM
Summary of the method: (§2)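 qHTS cytotoxicity: compounds tested in 11 concentrations on 1000 seeded cells per well over 72 h; bortezomib served as control; signal from CellTiter-Glo luminescence.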

[5] = A2780 Cisplatin Sensitive Ovarian Cancer Cell Toxicity qHTS against the NCATS CANVASS Library (AID 1347353); also: nearly all actives have a fitted effect of over 60% in size; also: potency is read from the fitted curve at half-maximal effect
Summary of the method: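 Seventy-two-hour exposure of cisplatin-sensitive A2780 ovarian cells to an 11-concentration qHTS series; cytotoxicity is inferred from loss of ATPLite luminescence. Bortezomib titration served as positive control.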

[6] = UWB1.289-WTBRCA1 Cancer Cell Toxicity qHTS against the NCATS CANVASS Library (AID 1347354)
Summary of the method: as §2

[7] = HEK-293 Cancer Cell Toxicity qHTS against the NCATS CANVASS Library (AID 1347355); also: nearly all actives have a fitted effect of over 65% in size; also: potency is read from the fitted curve at half-maximal effect
Summary of the method: as §2

[8] = HPAF-II 24hr Apoptosis Induction qHTS against the NCATS CANVASS Library (AID 1347356)
Summary of the method: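 Apoptosis induction in HPAF-II pancreatic cancer cells is measured as caspase-3/7 luminescence after a 24-hour exposure to compounds.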

[9] = KB-8-5-11 Cancer Cell Toxicity qHTS against the NCATS CANVASS Library (AID 1347364); also: nearly all actives have a fitted effect of over 75% in size; also: potency is read from the fitted curve at half-maximal effect
Summary of the method: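 Natural products were titrated in 11 points onto KB-8-5-11 cells, 500 per well, and cytotoxicity was scored from CellTiter-Glo luminescence after 72 hr culture.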

[10] = SDT Cancer Cell Toxicity qHTS against the NCATS CANVASS Library (AID 1347365); also: nearly all actives have a fitted effect of over 60% in size; also: potency is read from the fitted curve at half-maximal effect
Summary of the method: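 Dispense 500 SDT cells per well; pin-transfer compounds; incubate 72 hr at 37C, 5% CO2, 95% RH; add CellTiterGlo and read luminescence.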

[11] = qHTS for ATAD5 Agonist screened against the NCATS CANVASS Library (AID 1347367)
Summary of the method: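 Luminescence read-out: ATAD5-driven luciferase in stably transfected HEK 293T cells, which rises post-transcriptionally with DNA damage. Cells were exposed 16hr at 37C to test compound; a CellTiter-Fluor fluorescence read (1hr) measured viability first.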

[12] = qHTS for Hypoxia signaling pathway (HIF-1) agonists against the NCATS CANVASS Library (AID 1347375)
Summary of the method: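 Inducers of HIF-1 signaling were detected in ME-180 cells bearing an HRE-driven beta-lactamase reporter after 17 h compound exposure. Activity came from CCF4-AM FRET emission ratio (460/530 nm) in qHTS format.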

[13] = Cytotoxicity qHTS for assessment of Hepg2 cells membrane integrity screened against the NCATS CANVASS Library (AID 1347387)
Summary of the method: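 Fluorescence proportional to lysed-cell number, from LDH leaking out of HepG2 cells exposed 5 hr at 37C to 0.59 nM - 46 uM compound (11-point qHTS), is measured after 10 min with CytoTox-ONE.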

[14] = qHTS for activators of dead-cell proteases activity screened against the NCATS CANVASS Library (AID 1347392);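 also: luminescence from protease leaking out of membrane-damaged cells cleaving impermeant substrate; rising signal means more cytotoxicity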
Summary of the method: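 Compounds are pin-transferred onto attached HepG2 cells, giving 11 final concentrations. After 5 h at 37C, AAF-aminoluciferin reagent is added and luminescence is recorded at room temperature.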

[15] = Vero-766 cells viability qHTS against the NCATS CANVASS Library: Counterscreen for Zika virus inhibition assay (AID 1347394); also: nearly all actives have a fitted effect of over 60% in size; also: potency is read from the fitted curve at half-maximal effect
Summary of the method: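 CellTiter-Glo luminescence, lower signal indicating cytotoxicity. Vero 766 cells without Zika virus, 1000 cells/well, plated overnight, then treated 72 h at 37C across an 11-point series.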

[16] = Viability qHTS for inhibitors of the SERCaMP assay screened against the NCATS CANVASS Library (AID 1347400); also: nearly all actives have a fitted effect of over 70% in size; also: potency is read from the fitted curve at half-maximal effect
Summary of the method: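 Cytotoxicity counter-screen: ATP content (CellTiter-Glo luminescence) of SH-SY5Y-GLuc SERCaMP MJH297 cells after 48 h at 37C with compounds in an 11-point qHTS series.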

[17] = qHTS for Hypoxia signaling pathway (HIF-1) antagonists against the NCATS CANVASS Library (AID 1347374); also: nearly all actives have a fitted effect of over 60% in size; also: potency is read from the fitted curve at half-maximal effect
Summary of the method: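 HRE-bla ME-180 cells (2,000/well, 0.5% dialyzed FBS) were pre-incubated 5 h, then given an 11-point compound series plus CoCl2 (60 uM solution as added) for 17 h at 37C. CCF4 β-lactamase read (ex 405, em 460/530 nm) after 2 h at RT.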

[18] = qHTS for inhibitors of ER calcium dysfunction: SERCaMP assay screened against the NCATS CANVASS Library (AID 1347393);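 also: series mostly up to about 77 µM; lower secreted reporter signal means inhibitor of ER calcium depletion; nearly all actives have a fitted effect of over 40% in size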
Summary of the method: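 Thapsigargin-induced ER calcium depletion drives GLuc-SERCaMP secretion from SH-SY5Y cells; compounds given 16 h beforehand were scored by lowered coelenterazine luminescence after 4 h challenge.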

[19] = Redox Reaction Profiling qHTS: Assay Interference Panel against the NCATS CANVASS Library (AID 1347401)
Summary of the method: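 Cell-free redox surrogate: 5 uM resazurin + 200 uM DTT, 50 mM HEPES pH 7.3/50 mM NaCl; cpds pinned, 11-pt qHTS; Ex525/Em598 read t0 and t=15 min, dark.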

[20] = qHTS for activators of Nrf2/ARE signaling pathway screened against the NCATS CANVASS Library (AID 1347391); also: nearly all actives have a fitted effect of over 60% in size
Summary of the method: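 Cells carrying an ARE-driven beta-lactamase reporter (HepG2 background) are dosed for 16 h, then stained with CCF4. Cell viability in the same wells is measured by CellTiter-Glo luminescence.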

Measured: Potency

COC(=O)[C@@]12Oc3cccc(O)c3C(O)=C1C(=O)C[C@H](C)[C@H]2O
not listed: [17] | [18] | [19] | [20]
inactive: all other assays above

COc1cc([C@@H]2c3cc4c(cc3C[C@@]3(O[C@@H]5O[C@H](CO)[C@@H](O)[C@H](O)[C@H]5O)COC(=O)[C@H]23)OCO4)cc(OC)c1OC
inactive: [1] | [2] | [8] | [11] | [17] | [12] | [18] | [19]
active: [5] 0.0372 µM | [7] 0.0469 µM | [9] 0.0526 µM | [10] 0.0418 µM | [16] 0.048 µM

C/C=C/[C@H]1[C@H]2C(=O)c3c(O)c(C)c(O)c(C)c3[C@]1(C(=O)O)C(=O)C=C2C
not listed: [12] | [14]
inactive: all other assays above

C[C@@]12CCC[C@@](C)(C(=O)O)[C@H]1C[C@@H](O)[C@@]13C[C@@H](CC[C@@H]21)[C@](C)(O)C3
inactive: all assays above

CCC(=O)N[C@@H](C[C@H](C)C(Cl)(Cl)Cl)C(=O)N1C(=O)C=C(OC)[C@@H]1C[C@H](C)CCl
inactive: [7] | [9] | [10] | [11] | [20] | [15] | [16] | [19]
active: [1] 16.8 µM

COC12OC1(C13OC1(OC)C(=O)c1cc4cc(C)oc(=O)c4c(O)c1C3O)C(O)c1c(cc3cc(C)oc(=O)c3c1O)C2=O (stereo not drawn)
active: [17] 14.9 µM | [15] 23.4 µM
not listed: [1] | [8] | [19]
inactive: all other assays above
